This is a sample that favours compounds with a hit; in the whole collection about 28% have one here.
CD11b adhes enh: enhancers of CD11b/CD18 adhesion to fibrinogen, primary screen, K562 cells, luminescence; ATPlite luminescence; activation, % at 10 µM; AID 1499, 2009; Integrin beta-2 (Homo sapiens) + Integrin alpha-M (Homo sapiens), P05107+P11215; 0.07% of 93,000 active;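 active = 10 µM primary screen giving 50% or more activity, confirmed by 40% or more on retest at that dose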
CYP2C19 act: human CYP2C19 activators, primary screen, biochemical, luminescence; Cytochrome P450 2C19 (Homo sapiens), P33261; AID 1025, 2008; recombinant CYP2C19, luciferin-H EGE luminescence; hits give high values; 0 = fully inhibited enzyme, 1 = untreated enzyme; 96,000 tested, under 10 active; activation factor at 5 µM;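 active = activation factor of at least 2 at 5 µM in the primary screen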;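 also: 0 = wells with 2.5 mM tranylcypromine and 1 = vehicle-only wells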
Target sequence (P33261 whole entry, looked up): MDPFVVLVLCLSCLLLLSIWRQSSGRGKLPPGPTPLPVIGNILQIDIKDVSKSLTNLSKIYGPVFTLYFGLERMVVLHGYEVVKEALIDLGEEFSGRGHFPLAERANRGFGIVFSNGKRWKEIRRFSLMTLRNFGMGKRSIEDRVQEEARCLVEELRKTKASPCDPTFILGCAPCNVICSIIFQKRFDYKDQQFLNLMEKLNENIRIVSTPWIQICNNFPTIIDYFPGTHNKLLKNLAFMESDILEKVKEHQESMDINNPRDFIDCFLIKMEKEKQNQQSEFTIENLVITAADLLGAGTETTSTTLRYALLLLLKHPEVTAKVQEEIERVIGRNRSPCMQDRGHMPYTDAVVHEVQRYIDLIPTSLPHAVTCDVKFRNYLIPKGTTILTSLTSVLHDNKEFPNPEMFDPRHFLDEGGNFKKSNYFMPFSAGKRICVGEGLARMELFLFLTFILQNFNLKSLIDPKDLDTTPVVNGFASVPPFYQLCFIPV
CYP2C9 inh: blockers of cytochrome P450 2C9 activity – biochemical, luminescence, ADME assay, primary screen | P11712 | CYP2C9 Supersomes, luciferin-H conversion | inhibition, % at 5 µM | 20% of 96,000 active;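 active = blocking of liver enzyme CYP2C9 beyond about 50% at 5 µM, limit read from the data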
CYP2C9 act: human CYP2C9 activators, primary screen, biochemical, luminescence; Cytochrome P450 2C9 (Homo sapiens), P11712; recombinant CYP2C9, luciferin-H conversion; hits give high values; factor 1 = untreated enzyme, 0 = blocked; activation factor at 5 µM; 1.4% of 96,000 active; AID 1024, 2008;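 active = activation factor of 2 or more for CYP2C9 at a 5 µM dose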;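 also: 0 = sulfaphenazole-blocked wells and 1 = vehicle-only wells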
Mac1 fbg inh: inhibitors of CD11b/CD18 adhesion to fibrinogen, primary screen, K562 cells, luminescence; Integrin beta-2 (Homo sapiens) + Integrin alpha-M (Homo sapiens), P05107+P11215; ATPlite luminescence; Mn2+ added to activate the integrin; inhibition, % at 10 µM; 0.54% of 93,000 active;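 active = primary inhibition of 50% or more at 10 µM, then 40% or more on retest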
CYP2C19 inh: blockers of cytochrome P450 2C19 activity – biochemical, luminescence, ADME assay, primary screen; CYP2C19 Supersomes, luciferin-H EGE luminescence, 30 min; 21% of 96,000 active; inhibition, % at 5 µM; P33261;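 active = CYP2C19 inhibition above a set limit at 5 µM in the primary screen, cut at about 50% in these data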;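 also: plate controls were negative control wells for no effect and 2.5 mM tranylcypromine positive control for full effect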
* marks the source's active call; other numbers are inactive results; nt = not tested or not shown.

SMILES	CD11b adhes enh	CYP2C19 act	CYP2C9 inh	CYP2C9 act	Mac1 fbg inh	CYP2C19 inh
Cc1nc(S(=O)(=O)c2cccc(Cl)c2)nc2c1CCC2	nt	0.9	-173	2.7*	nt	10
N#Cc1c(-c2ccc(Cl)cc2)ccn2nc(CCC(=O)O)nc12	-4	0.9	12	0.9	13	13
O=C(Nc1ccc(Br)cc1F)C1CCCN(S(=O)(=O)c2cnc[nH]2)C1 (configuration not stated)	-3	0.2	79*	0.2	5	83*
CCOc1cc(-c2nc(-c3ccc(C)nc3OC)no2)cc(OCC)c1OCC	-5	0	76*	0.2	19	97*
NC(=O)NOCc1ncc(C(F)(F)F)cc1Cl	-1	1	-1	1	-8	3
COC(=O)C1C2CCC(C2)C1C(=O)OCC(=O)c1ccc(C)cc1 (configuration not stated)	2	0.8	10	0.9	-1	20
O=C(c1ccccc1)c1cc(F)c(N2CCOCC2)cc1Cl	12	0.4	-17	1.2	-3	59*
COc1ccc(/C=N/NC(=O)c2nc(-c3ccccc3)n(-c3ccccc3)n2)cc1	5	nt	nt	nt	-6	nt
CC(=O)c1c(C)[nH]c(C(=O)NCCc2cccc(C)c2)c1C	nt	0.6	34	0.7	nt	38
O=C(NCc1ccco1)c1ccccc1NS(=O)(=O)c1ccc2c(c1)OCCO2	-5	0.4	-61	1.6	-17	56*
Cc1nn(C(C)C(=O)N2CCN(c3ccccn3)CC2)c(=O)c2cc3occc3n12 (configuration not stated)	-2	0.9	16	0.8	-1	12
CCOC(=O)c1ccc(NC(=O)CCc2nc(-c3ccccc3Cl)no2)cc1	-3	0.8	96*	0	50	25
CCOC(=O)Cc1csc(SCC(=O)Nc2cccc(C#N)c2)n1	-1	0.3	80*	0.2	-11	66*
Cc1cc(C(=O)CSc2nnnn2C)c(C)n1-c1ccc2c(c1)OCCO2	11	0.5	60*	0.4	6	52*
COc1ccc(C(c2nnnn2CC2CCCO2)N2CCN(c3ccccc3)CC2)cc1 (configuration not stated)	nt	1	14	0.9	nt	-2
Cc1ccc(-c2cc(C(=O)Nc3cc(C)on3)c3ccccc3n2)c(C)c1	-1	0.7	77*	0.2	-1	34
Cc1ccc(Cn2ccc(NC(=O)c3noc4c3CCc3ccccc3-4)n2)cc1	5	1.1	-67	1.7	8	-10
O=C(NC(=S)Nc1cc(C(F)(F)F)ccc1N1CCOCC1)c1sc2ccccc2c1Cl	3	nt	nt	nt	0	nt
COc1ccc(-c2cc(C(F)(F)F)nc(-n3ccnc3C)n2)cc1	6	nt	nt	nt	-8	nt
O=C(Nc1ccc(Br)cn1)C1CCCN1S(=O)(=O)c1ccccc1 (configuration not stated)	nt	0.5	77*	0.2	nt	52*
COc1ccc(CCCc2nnc(SCC(=O)Nc3cc(C)c(C)cc3Br)o2)cc1	0	0.3	83*	0.2	-12	69*
COC(=O)c1cccc(NC(=O)CCSc2ccc(Cl)cc2)c1C	-2	0.6	21	0.8	-22	45
CC(=O)c1cccc(NC(=O)CN(c2ccccc2)S(C)(=O)=O)c1	14	0.7	18	0.8	9	26
Cc1ccc(S(=O)(=O)/N=C(/Nc2c(C)n(C)n(-c3ccccc3)c2=O)c2ccc(Cl)cc2)cc1	nt	0.7	39	0.6	nt	31
CCC1Oc2ccc(C)cc2N(CC(=O)NCC2COc3ccccc3O2)C1=O (configuration not stated)	2	0.1	38	0.6	4	93*
SMILES	CD11b adhes enh	CYP2C19 act	CYP2C9 inh	CYP2C9 act	Mac1 fbg inh	CYP2C19 inh
CC(C)N=C(NC#N)SCc1ccc(F)cc1	3	0.1	63*	0.4	14	95*
CCOC(=O)C1CCN(C(=O)CN(c2ccc(Cl)c(C(F)(F)F)c2)S(C)(=O)=O)CC1	-4	0.7	-50	1.5	11	25
CCOC(=O)c1ccc(NC(=O)NC(C)C2CCCO2)cc1 (configuration not stated)	2	1.1	10	0.9	-7	-7
CCSc1cc(C2C(C(=O)OC)=C(C)NC3=C2C(=O)CCC3)c(C)o1 (configuration not stated)	0	0.7	23	0.8	-10	25
CN(C)S(=O)(=O)c1ccc(C(=O)Nc2ccc(CCC(=O)N3CCCC3)cc2)cc1	11	0.8	59*	0.4	-8	16
CC(OC(=O)C1CCN(S(=O)(=O)c2ccccc2)CC1)C(=O)Nc1ncc(Cl)cc1Cl (configuration not stated)	1	0.2	93*	0.1	-8	75*
CCC(=O)OCCNc1cc(Sc2nccn2C)c2nonc2c1[N+](=O)[O-]	-2	nt	nt	nt	30	nt
COc1ccc(-c2csc(NC(C)=O)n2)cc1OC	-1	0.3	65*	0.4	10	68*
COc1c2c(nc3occc13)C(CCC(C)(C)O)(OC)C(O)CC2 (configuration not stated)	4	0.4	54*	0.5	-9	56*
CN(c1ccc(C(=O)O)cc1)S(=O)(=O)c1ccc(Cl)cc1	-2	1.1	-8	1.1	-28	-7
CC(=O)NCc1cc(-c2nn(C)c(=O)c3ccccc23)ccc1C	-4	1	27	0.7	-20	-5
CC(C)OC(=O)CSc1nnc(-c2ccccn2)n1C	-3	0.9	-5	1.1	-4	9
CCNC(=O)Cn1c(=O)c2c(ncn2Cc2ccccc2)n(Cc2ccccc2)c1=O	nt	0.1	13	0.9	nt	89*
Cn1ccnc1SCC(=O)Nc1cccc(C(F)(F)F)c1	-3	0.1	-52	1.5	-3	87*
CCSCc1nnc(SCC(=O)c2ccc(OC)cc2)n1C	0	0.1	14	0.9	-16	90*
Cc1ccc(-c2nnn(CC(=O)N3CCN(c4ccccc4)CC3)n2)o1	-2	0.8	14	0.9	-18	20
Cn1c(=O)cc(NCc2ccccc2)[nH]c1=O	6	1.2	-10	1.1	23	-16
O=C(CSc1nnc([C@@H]2CCCN2)o1)c1ccc(Cl)cc1	-4	0	30	0.7	-8	98*

Screens: PubChem, Sanford-Burnham Center for Chemical Genomics
